Pf growth 48h = P. falciparum growth inhibition at 48 hours (one generation); P. falciparum luciferase growth in erythrocytes, 48 h; Potency, µM (titrated, usually from 28.7 µM), inactives show at the highest dose activity change, negative = inhibition, actives largely listed as inhibitors; hit rate 5.9% among 310,000; AID 504832; note: potency is the fitted concentration of half-maximal effect; % is set by controls: 0 for no effect and ±100 for the full control effect
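Read-out is firefly luciferase luminescence from an integrated reporter in P. falciparum, so falling signal marks reduced parasite growth. Infected erythrocytes were at 2% hematocrit and 0.1% parasitemia (final) in Albumax-supplemented RPMI 1640.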
SARS PLpro yeast = blocks SARS-CoV papain-like protease in a yeast assay; hit rate 0.19% among 330,000; Potency, µM (series often up to 32.9 µM), inactives show at the highest dose activity, positive = growth rescue, actives largely listed as activators; S. cerevisiae expressing SARS-CoV PLpro, growth rescue; calls by dose curve; note: potency is the fitted concentration of half-maximal effect; 0% is about no effect; nearly all actives have a fitted effect of over 55% in size
Shiga inhibitor = inhibitors of Shiga toxin in Vero cells | inhibition, % at 38.7 µM | hit rate 9.2% among 290,000 | Vero cells, Shiga toxin protein synthesis inhibition reporter; in the data active = inhibition mostly above about 28%, no sharp cut-off; inactive = mostly below about 43%; note: 0% is about no effect
Cycloheximide cs = counter-screen hit for Shiga toxin inhibitors, cycloheximide; max response, %; hit rate 12% among 300,000; cell reporter, cycloheximide protein synthesis inhibition counterscreen; in the data active = max response mostly above about 13%, no sharp cut-off; inactive = mostly below about 14%; note: read at 38.3 µM for the half of the compounds with a filed dose; 0% is about no effect
Pf growth 96h = P. falciparum growth inhibition at 96 hour, primary screen for plastid delayed-death inhibitors | hit rate 6.9% among 320,000 | P. falciparum luciferase reporter growth, 96 h | Potency, µM (highest dose often 28.7 µM), without a hit: at the top dose activity change, negative = inhibition, usual class: inhibitors; note: potency is the fitted concentration of half-maximal effect; % is set by controls: 0 for no effect and ±100 for the full control effect
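Erythrocytes infected with luciferase-expressing P. falciparum were dispensed at 2% hematocrit and 0.05% parasitemia (final), then incubated with compounds 96 hours at 37 C in 5% CO2. Luminescence after detection reagent addition reported growth.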
AMA1-RON2 inh = inhibitors of Plasmodium falciparum AMA1-RON2 interaction; AID 720542; hit rate 0.2% among 360,000; Potency, µM (titrated, usually from 58.2 µM), for the others: at the top dose activity change, negative = inhibition, usual class: inhibitors; AlphaScreen AMA1-biotinylated RON2 peptide binding;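 note: potency is the fitted concentration of half-maximal effect; 0% = vehicle wells and -100% = peptide control; nearly all actives have a fitted effect of over 45% in size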
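AMA1 (3D7) with his tag at 25 nM final met compounds first, then biotinylated RON2 peptide at 25 nM; detection used donor plus acceptor beads, 10 µg/mL apiece, read by AlphaScreen after 30 min at room temperature.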
Active calls of the source: *; i = inactive; ? = inconclusive; nt = no result shown. An excerpt weighted towards active compounds, which were near 19% of everything screened. Unless noted, calls come from the whole dose curve; as a rule, active = well fitted curve in the direction sought with a large enough effect; inconclusive = small, poorly fitted or top-dose-only effect, or another doubt; inactive = no such curve, though single readings can be large; an effect the other way counts as inactive or inconclusive.

SMILES	Pf growth 48h	SARS PLpro yeast	Shiga inhibitor	Cycloheximide cs	Pf growth 96h	AMA1-RON2 inh
O=C(CNS(=O)(=O)c1ccc(Cl)c(C(F)(F)F)c1)NC1CCCCCC1	-13%	-1%	nt	nt	12%	-1%
O=C(O)C(=O)/C(=C\c1ccsc1)c1ccc2ccccc2n1	234%	-2%	87*	27*	i	0%
O=C1Nc2ccccc2S/C1=C\C(=O)N1CCCC1	373%	1%	72*	27*	3%	nt
CC(C)c1ccccc1NC(=O)COC(=O)Cc1ccsc1	-6%	-2%	-8	-3	-20%	-6%
CN(C)c1ccc(N=Cc2cccn2C)cc1	3%	-8%	107*	85*	?	22µM*
Cc1cc(C(=O)NCCC2=CCCCC2)c(C)o1	202%	-4%	117*	39*	?	15%
CCOC(=O)c1c(-c2cccs2)csc1NC(=O)CN1CC(C)OC(C)C1 (stereo not drawn)	?	-5%	-4	-4	nt	-13%
CCN(CC)c1ncnc2c1[nH]c1ccccc12	4.1µM*	-4%	-22	-3	nt	4%
Cn1c(SCC(=O)Nc2nccs2)nnc1C12CC3CC(CC(C3)C1)C2	0%	-6%	37	27*	9%	0%
O=S(=O)(c1ccc(F)cc1)N1CCN(c2nc(-c3ccc(F)cc3)cs2)CC1	?	1%	-8	7	?	2%
O=C1c2cccnc2C(=O)N1Cc1ccc(S(=O)(=O)N2CCN(c3ccccc3)CC2)cc1	33%	-5%	-6	6	31%	5%
Cc1cc(C)cc(OCC(=O)Nc2ccccc2N2CCCCC2)c1	3%	-3%	-16	-3	nt	21%
COc1ccc(C)cc1NC(=O)/C=C/c1ccc(OC)c(S(=O)(=O)N2CCOCC2)c1	9.3µM*	-11%	nt	nt	5.2µM*	-11%
CCOC(=O)CCCC(=O)N1CCOCCOCCOCC1	-26%	1%	23	0	-17%	0%
COc1ccc(CN2C[C@H](Cc3ccccc3)[C@@H](CC(=O)Nc3ccccc3)C2=O)cc1	?	-1%	3	1	?	-1%
CCOc1ccc(C(=O)NC2CC(=O)N(c3ccc4c(c3)OCCO4)C2)cc1 (stereo not drawn)	?	nt	nt	nt	14%	13%
CCOC(=O)c1c(C)nc(C)c(C(=O)OCC)c1-c1cccnc1	73%	-2%	4	-4	?	-8%
Cc1ccc(Nc2nc(CSc3nnc(-c4ccc(F)cc4)n3C)cs2)cc1	78%	0%	123*	32*	28%	19%
CS(=O)(=O)c1ccccc1C(=O)NC1CCCc2ccccc21 (stereo not drawn)	7%	1%	-6	-1	-25%	48%
NC(=O)COC(=O)c1ccccc1Oc1ccccc1	6%	-4%	-2	5	16%	-6%
Cc1ccccc1C(=O)NCCSc1ccccc1	nt	4%	93	32*	251%	7%
CC(C)(C)c1cc[n+](/C(C(=S)Nc2ccccc2F)=C(/[O-])c2ccc3c(c2)OCCO3)cc1	?	2%	50	23*	?	37%
COc1ccccc1-c1cn[nH]c1-c1ccc(OCC(=O)NN)cc1O	?	1%	20	1	?	80%
COCCCn1c(SCC(=O)Nc2ccc(C(=O)OC)cc2)nc2ccccc2c1=O	8.3µM*	2%	-6	7	?	?
COc1ccc(C2C3=C(N=C4SCC(=O)N42)c2ccccc2CC3)cc1 (stereo not drawn)	?	1%	76*	39*	12µM*	-6%
CCOc1ccc(N=C2Sc3nc4ccc(C)cc4cc3CN2CCOC)cc1	?	-1%	34	2	-12%	-6%
Cc1ccc(NC(=O)C(C)Sc2nnc(-c3cccnc3)n2-c2ccccc2)cc1 (stereo not drawn)	?	-9%	-21	-3	nt	-8%
